D2 ag-1 – agonists of human D2 dopamine receptor. HEK293 T-REx D2 cells, calcium flux agonist mode. activation, % at 2 µM. hit rate 0.53% among 340,000. AID 485358;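 active = activation over 3 SD above normal in the single-dose calcium agonist read, cut at about 30% in these data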; note: 0% is about no effect
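HEK293 Trex D2 cells, tetracycline-induced, o/n 30 C 5% CO2; no-wash Ca dye, RT 30–90 min; 10-cycle baseline, 23 nl cpd added, kinetic Ca read 180 s; agonist hits = positive Ca response.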
D2 ag-2 – human D2 receptor agonism in beta-arrestin assay. activation, % (no concentration beside the values). P14416. AID 624465. hit rate 0.084% among 360,000. DiscoveRx PathHunter D2 beta-arrestin, luminescence, 90 min; 100% = 57 uM dopamine signal; in the data active = activation above about 40%; inconclusive = between about 15% and that limit
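DiscoveRx PathHunter D2 beta-arrestin cells (2,100/well) attached overnight, then compound-stimulated 90 min at 37 C in HBSS/10 mM HEPES/0.1% Tween-20 buffer; beta-galactosidase complementation read by luminescence after 1 h at ambient temperature. Dopamine 57 uM final (EC100) as control.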
D2 antag – antagonizes the human D2 dopamine receptor | hit rate 2% among 340,000 | AID 485344 | HEK293 TREx D2 cells, calcium flux, dopamine EC80 | inhibition, % at 10 µM; in the data active = inhibition above about 30%; inactive = below that, where a call was filed; note: 0% is about no effect
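Tetracycline-induced HEK293 T-REx cells expressing D2 force-coupled to calcium signalling were dye-loaded, exposed to compound for 180 s, then challenged with an EC80 of dopamine; calcium flux was followed kinetically for a further 180 s.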
D2 PAM-1 – positive allosteric modulators of human D2 dopamine receptor. P14416. potentiation, % at 10 µM. HEK293 T-REx D2, calcium flux, EC20 dopamine potentiation. hit rate 0.34% among 340,000. AID 485347;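 active = potentiation over 3 SD above the plate norm, cut at about 30% in these data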; note: 0% is about no effect
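Cells plated with tetracycline inducer and held overnight at 30 C; calcium dye loaded 30–90 min at room temperature; baseline taken, compound added and read 180 s; EC20 dopamine then added and read 180 s.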
D2 PAM-2 – potentiates the human D2 dopamine receptor allosterically; P14416; DiscoveRx D2 beta-arrestin cells, luminescence, 90 min; 100% = 57 uM dopamine signal; potentiation, % (concentration not given with the values); hit rate 0.23% among 360,000; AID 624464; in the data active = potentiation above about 50%; inconclusive = mostly about 30% to 49%
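PathHunter beta-arrestin assay in DiscoveRx D2 cells. Compounds were added with an EC20 of dopamine (50 nM final) for 90 min at 37 deg C. Luminescence was read 1 h after detection reagent, with 57 uM dopamine as the EC100 control.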
D3 ag – activates human D3 dopamine receptor beta-arrestin recruitment; shares compounds with D2 ag-1; DiscoveRx D3 beta-arrestin cells, luminescence, 90 min; Potency, µM (doses to about 76.9 µM), inactives show at the top dose activation, usual class: activators; hit rate 4% among 2,300; AID 720506;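 note: potency is the fitted concentration of half-maximal effect; 100% = dopamine control response; nearly all actives have a fitted effect of over 70% in size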
Target sequence (P35462 whole entry, looked up): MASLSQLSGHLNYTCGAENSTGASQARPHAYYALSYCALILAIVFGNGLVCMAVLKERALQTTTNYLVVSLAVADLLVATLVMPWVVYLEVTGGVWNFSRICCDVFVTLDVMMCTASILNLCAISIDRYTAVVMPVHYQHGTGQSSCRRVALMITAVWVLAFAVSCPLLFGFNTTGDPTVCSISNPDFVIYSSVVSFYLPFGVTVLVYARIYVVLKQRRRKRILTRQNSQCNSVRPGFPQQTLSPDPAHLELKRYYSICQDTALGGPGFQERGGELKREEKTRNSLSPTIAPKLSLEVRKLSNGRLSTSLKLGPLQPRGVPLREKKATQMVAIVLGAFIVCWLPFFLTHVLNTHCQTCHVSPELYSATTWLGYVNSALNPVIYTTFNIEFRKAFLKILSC
D2 ag-3 – D2 receptor agonism, beta-arrestin counterscreen. shares compounds with D2 ag-1. DiscoveRx PathHunter D2 beta-arrestin, luminescence, 90 min; response scale: percent relative to full dopamine signal. Potency, µM (series often up to 76.9 µM), inactives show at the top dose activation, actives largely listed as activators. hit rate 5.9% among 2,300. AID 720507; note: potency is the fitted concentration of half-maximal effect; % of control where 0% means no effect; nearly all actives have a fitted effect of over 70% in size
* marks the source's active call; other numbers are inactive results; ? = inconclusive; . = no result shown. Rows were chosen to be rich in hits. Some 2.4% of all compounds tested hit in one or more screens of this group. Unless noted, calls come from the whole dose curve; as a rule, active = well fitted activation curve with a large enough effect; inconclusive = small, poorly fitted or top-dose-only effect; inactive = flat fitted curve, though single readings scatter.

SMILES	D2 ag-1	D2 ag-2	D2 antag	D2 PAM-1	D2 PAM-2	D3 ag	D2 ag-3
O=S(=O)(NCC(c1ccc2c(c1)OCO2)N1CCN(c2ccccc2)CC1)c1ccccc1 (configuration not stated)	71.3*	?	80.5*	-27.8	9.6	12.8%	?
CCCC(=O)N1CCN(Cc2ccc3c(c2)OCO3)CC1	60.8*	4.8	-1.2	-32.5	7.9	-10.7%	10.4%
COc1cccc(-c2onc3ccc(C4(C)OCCO4)cc23)c1	0.6	?	0.3	3.4	25.3	.	.
Cc1nn(C)c(C)c1/C=C(/C(=O)C(C)C)n1cncn1	4.0	-1.9	9.5	-6.2	-12.1	-7.4%	-4.9%
COc1ccc(OCC(O)CNCCOc2ccccc2OC)c(C(C)(C)C)c1 (configuration not stated)	44.6*	2.5	71.2*	-20.5	-10.1	22.2%	18.9%
CCc1ccccc1NC(=O)C1CCCN1S(=O)(=O)c1ccc(-c2ccc(=O)[nH]n2)s1 (configuration not stated)	9.7	7.3	-14.9	5.1	-10.1	11.4%	2.2%
O=C1OC(N2CCN(C(=O)c3ccco3)CC2)c2ccccc21 (configuration not stated)	.	5.9	.	.	-12.1	24.4%	13.9%
CCOc1ccc(/C(O)=C2/C(=O)C(=O)N(c3ncccn3)C2c2ccccc2)cc1 (configuration not stated)	50.3*	-8.4	-5.2	-17.6	-10.9	-8.9%	-4.9%
Cc1cc(NC(=O)CCC(=O)N(c2ccc(C)c(F)c2)C(C(=O)NC2CCCC2)c2ccco2)no1 (configuration not stated)	.	0.7	.	-1.4	-3.6	.	.
O=C(CN1C(=O)COc2ccccc21)NCCCN1CCN(c2ccccc2F)CC1	56.1*	14.2	77.6*	-18.0	-32.3	1.6%	20.4%

Screening data from PubChem BioAssay.
